Laboratory results as given in the supplement of paper PMC10646978.
± gives the standard deviation.

Each molecule was assayed on RAW-Dual (murine macrophage reporter line) (assay: IRF reporter (Lucia luciferase) activity fold change vs agonist alone; higher = enhanced IRF activity). Settings: modulator concentration 10 µM; agonist: LPS 0.1 ug/mL.
Outline: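 Overnight stimulation with a PRR agonist followed pre-incubation for 1 hour at 37 °C with compound at 10 μM final. This was done in RAW-Dual murine macrophage reporter cells seeded at 50 000 per well in 384-well plates. NF-κB (SEAP, QUANTI-Blue absorbance at 620 nm) and IRF (Lucia luciferase, QUANTI-Luc luminescence) were read from the supernatant. Each reporter's fold change relative to the mean agonist-only control on the same plate was averaged over replicate plates.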

Q: Which IRF reporter does the source give for O=[N+]([O-])c1cc2c(cc1C=Nc1ccc(O)cc1)OCO2 here?
A: 1.19 ± 0.15

Q: With CCNC(=O)CCC/C=C\C[C@@H]1[C@@H](/C=C/C(O)CCc2ccccc2)[C@@H](O)C[C@@H]1O (some centres undefined) as the molecule, how does the IRF reporter read?
A: 0.961 ± 0.061

Q: CCCS(=O)c1ccc2nc(NC(=O)OC)[nH]c2c1 (centres undefined) was tested. Which IRF reporter did it give?
A: 0.927 ± 0.037

Q: C#CCN[C@@H]1CCc2ccccc21 [Prestw-1734] was tested. Which IRF reporter did it give?
A: 0.957 ± 0.054

Q: Which IRF reporter does the source give for CCOC(=O)c1ccccc1NC(=O)CN(c1cc(Cl)ccc1OC)S(C)(=O)=O here?
A: 1.38 ± 0.2

Q: Which IRF reporter does the source give for Cc1ccccc1C(=O)Nc1nc(C(C)(C)C)cs1 here?
A: 1.23 ± 0.13

Q: For CC(Cc1ccc(O)c(O)c1)(NN)C(=O)O (centres undefined), which IRF reporter is on record?
A: 1.24 ± 0.15

Q: How did the IRF reporter turn out when O=C(NN=Cc1ccc([N+](=O)[O-])o1)c1ccc(O)cc1 was run?
A: 1.77 ± 0.18

Q: O=C(CC12CC3CC(CC(C3)C1)C2)N1CCCCC1 was tested. Which IRF reporter did it give?
A: 1.53 ± 0.1

Q: Which IRF reporter does the source give for COC(=O)C1=CN(CC2CCCO2)C=C(C(=O)OC)C1c1ccccc1Br (centres undefined) here?
A: 1.18 ± 0.21

Q: With CCN(CC)C(=S)SSC(=S)N(CC)CC as the molecule, how does the IRF reporter read?
A: 0.201 ± 0.025

Q: With O=C(c1cc2cc(F)ccc2s1)N1CCc2ncncc2C1 as the molecule, how does the IRF reporter read?
A: 1.23 ± 0.14

Q: With Cc1ccc(-n2ncnc2-c2ccccc2C)cc1Cl as the molecule, how does the IRF reporter read?
A: 1.48 ± 0.12

Q: With COc1ccc(N(CC(=O)NCCSCc2ccccc2)S(C)(=O)=O)cc1Cl as the molecule, how does the IRF reporter read?
A: 1.08 ± 0.1

Q: Which IRF reporter does the source give for COc1ccc(CNc2nc(N3CCC[C@H]3CO)ncc2C(=O)NCc2ncccn2)cc1Cl here?
A: 1.39 ± 0.4

Q: For O=C(Cc1ccccc1)NC(NC(=S)Nc1ccc(O)cc1)C(Cl)(Cl)Cl (centres undefined), which IRF reporter is on record?
A: 1.29 ± 0.24

Q: With CC(C)Oc1ccc(C(=O)NC2CCN(c3ncnc4c3CCCC4)CC2)cn1 as the molecule, how does the IRF reporter read?
A: 1.06 ± 0.083

Q: With COc1ccc(S(=O)(=O)NCc2ccnc(N3CCOCC3)n2)cc1Cl as the molecule, how does the IRF reporter read?
A: 1.07 ± 0.079

Q: With CC(=O)OC(OC(C)=O)c1ccc([N+](=O)[O-])cc1 as the molecule, how does the IRF reporter read?
A: 1.09 ± 0.1
